Screening data (PubChem)
The list is a sample of the results.
aSyn 5UTR act: Activators via SNCA 5'UTR binding, MLPCN; activity score, % (tested at 7.5 µM), hits read low; alpha-synuclein 5'UTR reporter, activators screen; AID 1814, 2009; hit rate 7.1% among 300,000; in the data active = activity score below about -60%
Each line names hits and unclear results; the compound was inactive in the other large screens.

CC1CCCN(c2ncnc3c2cnn3-c2ccccc2)C1 (stereo not given)	none
NC(=O)C1CC(=O)N(c2ccc(OCc3ccc(Cl)cc3)cc2)C1 (stereo not given)	aSyn 5UTR act -146.0
CC(C)CCNC(=O)c1ccc(Cl)c(N)c1	aSyn 5UTR act -81.3
CSc1cccc(NC(=O)c2ccco2)c1	aSyn 5UTR act -75
c1ccc2c(c1)CC(N1CCCCC1)c1ccccc1S2 (stereo not given)	none
O=C(Nc1ccc2c(c1)OCCO2)C1CC1c1ccccc1 (stereo not given)	aSyn 5UTR act -123
CCC(=O)Nc1cccc(-c2csc(-c3ccccc3)n2)c1	aSyn 5UTR act -121
CC(=O)c1ccc(OCc2cc(C(=O)N3CCC(Oc4ccccc4C)CC3)no2)cc1	aSyn 5UTR act -182.5
CCC(=O)Nc1cccc(C(=O)/C=C/c2ccccc2)c1	aSyn 5UTR act -207.6
COc1cccc(Cn2c(=O)sc3ccccc3c2=O)c1	aSyn 5UTR act -79
Cc1[nH]c2ccccc2c1C(=O)C(=O)Nc1ccc2c(c1)OCCO2	aSyn 5UTR act -126
Cc1ccc(C)c(OCCn2cc(/C=C(\C#N)C(=O)NCc3ccco3)c3ccccc32)c1	none
OCCc1ccc(-c2ccc(Cl)cc2)o1	aSyn 5UTR act -65.1
O=C(Nc1ccc(F)cc1)/C(Cl)=C/c1ccccc1	aSyn 5UTR act -258
Cn1c(=N)n(CC(=O)c2ccc(Br)s2)c2ccccc21	aSyn 5UTR act -118
CCC(=O)c1ccc(OCc2ccc(C(=O)OC)cc2)c(OC)c1	aSyn 5UTR act -75
COc1cc(C(=O)Nc2nc3ccccc3[nH]2)ccc1OC(F)F	aSyn 5UTR act -233.3
CCOc1ccc(C(=O)NC(=S)Nc2cccc(S(=O)(=O)NC3=NCCC3)c2)cc1	none
CCN(CC)C(=O)c1cc(-c2ccc3c(c2)OCO3)on1	aSyn 5UTR act -132
Cc1cnc(NC(=O)c2ccco2)s1	aSyn 5UTR act -94
COc1ccc(NC(=O)/C=C/c2ccc3c(c2)OCO3)cc1	aSyn 5UTR act -90.6
CCC(=O)Nc1ccc(NC(=O)c2ccco2)cc1	aSyn 5UTR act -136
Cc1c(C(=O)N/N=C/C(C)C)[nH]c2c([N+](=O)[O-])cccc12	none
Cc1cc(C)c(-c2nc3ccccc3s2)[nH]1	aSyn 5UTR act -190
O=C(NNC(=S)Nc1ccc(F)cc1)c1ccccc1OC(F)F	aSyn 5UTR act -63
COc1ccc2oc(=O)c(-c3csc(Nc4ccc(O)cc4)n3)cc2c1	aSyn 5UTR act -69.6
Cc1ccc(NC(=O)c2cc(F)c(F)cc2Cl)nc1	aSyn 5UTR act -130
O=C(CSc1ccsc1[N+](=O)[O-])NCc1ccccc1	aSyn 5UTR act -103.5
CN(CC(=O)Nc1cccc(F)c1)C(=O)CCCNC(=O)c1ccc(Cl)cc1	aSyn 5UTR act -90.9
Cn1cc([N+](=O)[O-])c(C(=O)Nc2sc3c(c2C#N)CCC3)n1	none
COCc1c(C(=O)Nc2nc(C)cs2)oc2ccccc12	aSyn 5UTR act -87.5
COCc1c(C(=O)Nc2ccc(Cl)cc2F)oc2ccccc12	aSyn 5UTR act -116.3
O=C(CC(=O)c1ccccc1)Nc1cccnc1Cl	aSyn 5UTR act -119
O=C(/C=C/c1ccc(F)cc1)NCc1cccs1	aSyn 5UTR act -112
Cc1ccc(NC(=O)c2cccc3cccnc23)cc1	aSyn 5UTR act -91
CCOc1ccc(/C=C2/Sc3ccc(C(=O)N4CCN(C(=O)c5ccco5)CC4)cc3N(C)C2=O)cc1OC	none
CC(C)COCc1ccc(O)c2ncccc12	none
CC[C@@H](C(=O)[C@@H](C)[C@@H](O)[C@H](C)CCc1ccc(C)c(O)c1C(=O)O)[C@H]1O[C@](CC)([C@H]2CC[C@](O)(CC)[C@H](C)O2)C[C@@H]1C	none
O=Nc1c2nc3ccccc3n(O)c-2c2ccccc12	aSyn 5UTR act -129.0
COc1cc(/C=C/c2ccc3cccc(O)c3n2)cc(Cl)c1OC	aSyn 5UTR act -88.3
Cc1ccc(-n2ncc3c(SCc4ccccc4)ncnc32)cc1	aSyn 5UTR act -179.8
COc1ccc(/C=C2\CCC(C3CCCC3)C2=O)cc1OC (stereo not given)	aSyn 5UTR act -74.8
CC(C)(C)c1cc(NC(=O)c2cccc([N+](=O)[O-])c2)no1	aSyn 5UTR act -111
Cc1cc(C)n(-c2ccc(C(=O)Nc3ccc4c(c3)OCO4)cc2)n1	aSyn 5UTR act -173
CCNc1nnc(CSc2nc3ccccc3s2)s1	aSyn 5UTR act -71
O=C1NC(=S)N/C1=C\C=C\c1ccccc1	aSyn 5UTR act -104.2
CC(C)N1CCc2c(sc(NC(=O)c3ccc(S(=O)(=O)N4CCc5ccccc54)cc3)c2C(N)=O)C1	aSyn 5UTR act -103
O=c1[nH]c(Nc2ccc(F)cc2)cc2ccccc12	aSyn 5UTR act -75
CC1(C)Nc2ccccc2C(=O)N1c1ccc(Br)cc1	aSyn 5UTR act -84.0
CN=C1S/C(=C\c2ccc(N3CCCC3)c(F)c2)C(=O)N1C	aSyn 5UTR act -139.3
CCn1c(C)nc2cc(NC(=O)Nc3cccc(C(C)=O)c3)ccc21	aSyn 5UTR act -99
CC(C)(C)c1ccc(C(=O)NCc2ccccc2)cc1	aSyn 5UTR act -88
CN(C)/C=N/c1ncnc2c1cnn2-c1ccc(C(F)(F)F)cn1	aSyn 5UTR act -84
CCC(C)c1ccc(OCC(=O)Nc2ccc(Cl)cn2)cc1 (stereo not given)	aSyn 5UTR act -72
COc1ccc(/C=C/C(=O)Oc2cccc(/C=N/NC(=O)c3cccc(F)c3)c2)cc1	aSyn 5UTR act -151
COc1cc(/C=C/c2ccc3cccc(O)c3n2)cc(Br)c1OC	aSyn 5UTR act -81.1
CC(=O)c1ccc(NC(=O)c2cccc(S(=O)(=O)N3CCN(C)CC3)c2)cc1	aSyn 5UTR act -112
Fc1cccc(CSc2nc3ccncc3[nH]2)c1	aSyn 5UTR act -80
CC(C)CCNC(=O)C(=O)Nc1ccccc1	aSyn 5UTR act -155.2
Cc1cc(C(=O)Nc2ccc3c(c2)OCCO3)c(C)o1	aSyn 5UTR act -113.4
Nc1cccc(/C=C/c2ccncc2)c1	aSyn 5UTR act -68.0
Cc1ccc(C(=O)OCC(=O)N2CCc3ccccc32)cc1	aSyn 5UTR act -70.2
COc1ccc(CCCC(=O)N/N=C/c2cccc(OC)c2O)cc1C	none
CC(C)(C)NC(=O)COC(=O)c1ccccc1Nc1ccc(SC(F)F)cc1	aSyn 5UTR act -145.2
CCc1ccc(NC(=O)c2cnc3n(c2=O)CCS3)cc1	aSyn 5UTR act -185
CCN(CC(=O)c1c(N)n(C)c(=O)n(C)c1=O)c1cccc2ccccc12	aSyn 5UTR act -72
Cc1ccc(-c2csc(NC(=S)NC(=O)c3cccs3)n2)cc1	aSyn 5UTR act -77
CCOc1cc(/C=N/Nc2ncnc(Cl)c2N)ccc1O	aSyn 5UTR act -88.9
c1ccc(SCc2nc(-c3ccncc3)no2)cc1	aSyn 5UTR act -206
COc1cc(/C=C2\COC/C(=C\c3cc(OC)c(OC)c(OC)c3)C2=O)cc(OC)c1OC	none
CC(=O)Nc1nc2ccccc2n1Cc1ccccc1C	none
O=C(CCl)NCCN1C(=O)S/C(=C\c2cccnc2)C1=O	aSyn 5UTR act -99
Cc1cc(C)c2c(N)c(C(=O)Nc3ccc([N+](=O)[O-])cc3)sc2n1	aSyn 5UTR act -144
O=C(Nc1ccc2ccccc2n1)c1ccc(Cl)cc1	aSyn 5UTR act -145
Cc1ccccc1Cn1cc(NC(=O)c2noc(C(C)C)c2[N+](=O)[O-])cn1	none
c1ccc2c(Oc3ccc4c(c3)OCO4)nncc2c1	aSyn 5UTR act -71.1
COc1ccc(OCc2cc(C(=O)N(C)Cc3cc(C)no3)no2)c(Cl)c1	aSyn 5UTR act -182.3
O=C1c2sc3nc4n(c(=O)c3c2CCC1Br)CCCCC4 (stereo not given)	aSyn 5UTR act -180
O=C(Cn1nnc2ccccc2c1=O)NC1CCCCC1	aSyn 5UTR act -68
